# Assay results: PubChem BioAssay (EPA / NIEHS)
# Records with an inconclusive call do not appear. Calls of active or inactive are those of the source. The calls were made as follows: active = hit-call score of the fitted dose curve at least 0.9, where 1 is the maximum; inconclusive = response in the unintended direction; inactive = score below 0.9.
# Read-out: xenobiotic metabolism (CYP1A1), CYP1A1 (gene 1543)
# Assay: CLD_CYP1A1_6hr: CellzDirect (CLD) Gene Expression Assay for xenobiotic metabolism (CYP1A1) at 6 hours (AID 2283661);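 as to AC50: potency for transcript induction above DMSO vehicle baseline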
# Experimental: CLD_6hr is a cell-based, multiplexed-readout assay that uses hepatocyte, a human liver primary cell, with measurements taken at 6 hours after chemical dosing in a 96-well plate.CLD_CYP1A1_6hr is one of 16 assay component(s) measured or calculated from the CLD_6hr assay. It is designed to make measurements of mRNA induction, a form of inducible reporter, as detected with chemiluminescence signals by Quantitative Nuclease Protection Assay (qNPA) technology.Data from the assay component CLD_CYP1A1_6hr was analyzed at the endpoint, CLD_CYP1A1_6hr, in the positive analysis fitting direction relative to DMSO as the negative control and baseline of activity. Using a type of inducible reporter, gain-of-signal activity can be used to understand changes in the reporter gene as they relate to the gene CYP1A1. Furthermore, this assay endpoint can be referred to as a primary readout. To generalize the intended target to other relatable targets, this assay endpoint is annotated to the cyp intended target family, where subfamily is xenobiotic metabolism.
# Human hepatocyte cultures were treated daily for two consecutive days with fresh dosing solutions containing appropriate concentrations of the 320 ToxCast chemicals (chemical identities were blinded to CellzDirect and other ToxCast collaborators), vehicle control (0.2% DMSO), and positive control inducers as summarized in Table 1. Due to the large number of treatment groups and chemicals examined, the ToxCast chemicals were divided into two groups (spanning two independent cultures of hepatocytes from separate donor preparations (Hu778: ToxCast plates 1 and 2; Hu776: ToxCast plates 3 and 4). Each preparation of human hepatocyte cultures was treated with respective vehicle control, medium only control, set of six positive controls/reference chemicals for the five hepatic receptor pathways, and a subset of eight of the ToxCast chemicals (indoxacarb, pyrithiobac-sodium, norflurazon, cyhalofop-butyl, methomyl, thiram, acetochlor, and propiconazole). These replicate data, coupled with internal replicates designed within the blinded ToxCast chemical library, provided additional data to evaluate interindividual differences between hepatocyte preparations and their potential impact on chemical profiles.Cell morphology and integrity were evaluated using phase-contrast microscopy as an indicator of hepatocyte cell health (Tyson & Green, 1987). Cultures for each treatment group (i.e., media, vehicle [0.2% DMSO], positive control inducers [multiple concentrations], and the ToxCast chemicals [multiple concentrations]) were observed and cell morphology was assessed relative to vehicle control cultures at each harvest time point (0, 6, 24, or 48 h). […] Images were evaluated at the conclusion of the study to assess changes in cell integrity and account for the effects of chemical exposure on uncharacteristic changes in concentration-dependent gene expression profiles. The results from these determinations of apparent cytotoxicity were annotated (yes/no) alongside the corresponding qNPA data for reference.At the conclusion of each treatment period, hepatocyte cultures (96-well) were washed with 1 volume of HBSS, lysed by addition of 25 ul ArrayPlate lysis buffer (HTG, Tucson, AZ), and 70 ul/well of Denaturation Oil, denatured by incubation at 95C for 10 min, and frozen at approximately -70C until analysis by nuclease protection assay (qNPA) (Roberts et al., 2007). For qNPA analysis, cell lysates were thawed at 50C for approximately 30 min, qNPA probes were added, and samples were incubated at 95C for 10 min to begin the detection process by denaturing the target RNA, dissociating the duplexes and secondary structure hybridization. At the conclusion of the hybridization period, S1 nuclease reagent was added to each sample to digest all nonprotected nucleotides at 50C for 60-90 min. […]
Structure (SMILES),outcome,AC50
COC(=O)c1ccc(I)cc1S(=O)(=O)NC(=O)Nc1nc(C)nc(OC)n1,inactive,
CCOC(=O)COc1cc(-n2ncc(C(F)(F)F)c(C)c2=O)c(F)cc1Cl,inactive,
CCCCCOC(=O)COc1cc(N2C(=O)C3=C(CCCC3)C2=O)c(F)cc1Cl,,20000 nM (active)
COC(=O)c1c(Cl)nn(C)c1S(=O)(=O)NC(=O)Nc1nc(OC)cc(OC)n1,,696 nM (active)
CCOC(=O)C(C)Oc1ccc(Oc2nc3ccc(Cl)cc3o2)cc1 (stereo not given),inactive,
CC1(C)C(C=C(Cl)Cl)C1C(=O)OCc1cccc(Oc2ccccc2)c1 (stereo not given),inactive,
CCCOC(=O)NCCCN(C)C,inactive,
CCOC(=O)[C@H](C)Oc1ccc(Oc2nc3ccc(Cl)cc3o2)cc1,,3970 nM (active)
CC(C)(c1ccc(O)cc1)c1ccc(O)cc1,,7.19 nM (active)
CSC(=O)c1cccc2nnsc12,,20000 nM (active)
CCC(C)OC(=O)N1CCCCC1CCO (stereo not given),inactive,
COC(=O)c1ccccc1C(=O)O,inactive,
CCCCOC(=O)C(C)Oc1ccc(Oc2ccc(C(F)(F)F)cn2)cc1 (stereo not given),inactive,
CCCN(CCC)c1c([N+](=O)[O-])cc(C(F)(F)F)c(N)c1[N+](=O)[O-],,3000 nM (active)
CCCCCCC(C)OC(=O)COc1nc(F)c(Cl)c(N)c1Cl (stereo not given),inactive,
COC(=O)CSc1cc(N=c2sc(=O)n3n2CCCC3)c(F)cc1Cl,,2660 nM (active)
CCCCC(CC)COC(=O)c1ccccc1C(=O)O (stereo not given),,63.7 nM (active)
CCN(Cc1c(F)cccc1Cl)c1c([N+](=O)[O-])cc(C(F)(F)F)cc1[N+](=O)[O-],,1900 nM (active)
COC(=O)c1ccccc1S(=O)(=O)NC(=O)Nc1nc(OC(F)F)cc(OC(F)F)n1,inactive,
CC(C)(C)[C@@H](O)[C@@H](Cc1ccc(Cl)cc1)n1cncn1,,1900 nM (active)

Structure (SMILES),outcome,AC50
CCCCOCCOCCOCc1cc2c(cc1CCC)OCO2,,4170 nM (active)
COc1c(Cl)ccc(Cl)c1C(=O)O,inactive,
CCSC(=O)N(CC(C)C)CC(C)C,inactive,
CN(C)C(=O)Nc1ccc(Cl)c(Cl)c1,,3970 nM (active)
CCNc1nc(N)nc(Cl)n1,inactive,
C=CCOC(Cn1ccnc1)c1ccc(Cl)cc1Cl (stereo not given),,86.1 nM (active)
CCCN(CCC)C(=O)SCC,inactive,
CCOC(=O)NCCOc1ccc(Oc2ccccc2)cc1,inactive,
O=C(Nc1ccc([N+](=O)[O-])cc1Cl)c1cc(Cl)ccc1O,,218 nM (active)
COC(=O)c1ccc(CNS(C)(=O)=O)cc1S(=O)(=O)NC(=O)Nc1nc(OC)cc(OC)n1,inactive,
COC(=O)c1cccc(C)c1S(=O)(=O)NC(=O)Nc1nc(OCC(F)(F)F)nc(N(C)C)n1,,5200 nM (active)
c1ccc2[nH]c(-c3cscn3)nc2c1,,3150 nM (active)
S=C(S)NCCNC(=S)S.[Mn+2].[S-]C([S-])=NCCN=C([S-])[S-].[Zn+2],,1450 nM (active)
CCN(CC)C(=O)c1cccc(C)c1,inactive,
COc1nc(C)nc(NC(=O)NS(=O)(=O)c2ccccc2OCCCl)n1,inactive,
N#CSCSc1nc2ccccc2s1,inactive,
CCCCOC(=O)[C@@H](C)Oc1ccc(Oc2ccc(C(F)(F)F)cn2)cc1,,20000 nM (active)
CCCCC(CC)CN1C(=O)C2C3C=CC(C3)C2C1=O (stereo not given),,6620 nM (active)
CCC(O)=C1C(=O)CC(C(=O)O)CC1=O (stereo not given),inactive,
Oc1ccc(C(c2ccc(O)cc2)C(Cl)(Cl)Cl)cc1,,52.2 nM (active)
